From PubChem
Shown is part of a subset that was picked to be rich in hits.
KDM5B inhibitor: inhibitors of human KDM5B histone demethylase. Potency, µM (doses to about 57.7 µM), usual class: inhibitors. KDM5B demethylase, FDH-coupled NADH fluorescence (FDH is formaldehyde dehydrogenase). Q9UGL1. 220,000 tested, 2.6% active; active means well fitted inhibition curve with a large enough effect; further: 0% is about no effect; nearly all actives have a fitted effect of over 70% in size
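Here, H3K4me3 peptide (12.5 µM in substrate mix) is demethylated by KDM5BΔAP, 200 nM final, after 10 min compound exposure. Formaldehyde product is coupled through FDH (0.25 U/mL in mix) to NADH fluorescence; 30-min ΔRFU feeds dose-response curves.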
Starred values were filed as active, the others as inactive; i = inactive. Potency means the concentration at half of the fitted maximal effect.

SMILES	KDM5B inhibitor
Cc1ccc(S(=O)(=O)N2CCN(C(=O)Cc3c(C)nn(C)c3C)CC2)cc1	i
N#Cc1cccc(-c2cn3c(n2)N(C(=O)c2ccoc2)CCC3)c1	25.1µM*
CC(C)(C)c1ccc(C(=O)NC(Nc2ccc(I)cc2)C(Cl)(Cl)Cl)cc1 (centres undefined)	i
Cc1ccccc1CC(=O)N1CCC[C@H]1c1nc(-c2ccccc2)no1	i
Cc1ccccc1NC(=O)C1=C(Cl)CCCC1	i
CCn1ccc2cc(C(=O)N3CCC(=O)N(CC4CC4)C(C(C)C)C3)ccc21 (centres undefined)	i
O=C(O)c1cc(NCc2ccc(OCc3ccccc3)cc2)ccc1N1CCOCC1	i
O=C(c1ccc(F)cc1)c1ccccc1C(=O)N1CCN(C(=O)CCC2CCCC2)CC1	i
O=C1NC(=NC2CCCCC2)C2(CCCN(Cc3ccccc3)C2)N1c1cc(F)cc(F)c1 (centres undefined)	i
O=C(NC1CCN(c2nnc3ccccn23)CC1)c1ccc(Cl)s1	25.1µM*
C=CCNC(=O)c1cccnc1N1CC2CC(C1)[C@H]1CCCC(=O)N1C2 (some centres undefined)	25.1µM*
COc1cc(COc2ccc(C(C)=O)cc2)c(OC)cc1Br	i
CCSc1ncc(CN2CCN(c3ccc4nccn4n3)CC2)cn1	28.2µM*
CCc1ccc(C(=O)NCCOC)cc1	i
CCn1nc(C)c(CNC(=O)C(c2ccc(F)cc2)N(C)C)c1C (centres undefined)	i
O=C(/C=C/c1ccccc1)c1ccc(Sc2ccccc2)cc1	i
O=C1c2ccccc2C(c2ccc(NC(=O)C(c3ccccc3)c3ccccc3)cc2)(c2ccc(NC(=O)C(c3ccccc3)c3ccccc3)cc2)c2ccccc21	i
O=C(Nc1ccc(Cl)cc1C(F)(F)F)C(c1ccccc1)c1ccccc1	i
O=C(CS(=O)(=O)c1ccc(F)cc1)N1CCOCC1	i
COC1CCC12CCN(C(=O)c1ccncc1)CC2 (centres undefined)	i
O[C@@H]1C[C@@H](c2nnc3n2CCN(CC2CCCCC2)C3)N(Cc2ccccc2)C1	i
CN(C)C(=O)N1Cc2ccccc2OC2(CCN(C(=O)c3ccnc(N)c3)CC2)C1	89.1µM*
COCCC(=O)NCC(=O)N1CCCCCNC(=O)CC1c1ccccc1 (centres undefined)	i
O=C(c1ccccc1F)N1CCC(c2nc(C3CCOCC3)no2)C1 (centres undefined)	i
CCCCCCCn1c(SCCC(=O)O)nc2c1c(=O)[nH]c(=O)n2C	i
SMILES	KDM5B inhibitor
COc1ccc(Cc2nc3nccc(-c4ccc(OC)cc4F)n3n2)cc1	28.2µM*
COc1cccc(NCc2cc(=O)oc3cc(OC)ccc23)c1	i
COC(=O)CC1=C(C(=O)OC)C(c2ccc(C(=O)OC)cc2)C(C#N)=C(N)O1 (centres undefined)	i
O=C(c1cc(-c2ccccc2)n[nH]1)N1CCc2c(nc3cc[nH]n3c2=O)C1	22.4µM*
O=C(NCc1cccs1)c1cc2ccccc2[nH]1	i
CN(C)C[C@@H]1CN(c2ncccn2)C[C@H]1NS(=O)(=O)c1ccc(Cl)cc1	28.2µM*
O=C(NCc1cccnc1Oc1ccc(F)cc1F)c1cc(C2CC2)[nH]n1	i
Cc1ccc(C)c(CS(=O)CCC(=O)Nc2ccccc2)c1 (centres undefined)	i
C[S+](=O)([O-])c1ccc(-c2cnc3n[nH]c(-c4ccc5c(c4)OCO5)c3n2)cc1	i
Cc1nn(CC(O)COc2cccc(Br)c2)c(=O)c2ccccc12 (centres undefined)	i
Cn1c(NCCc2ccccc2)nc2c1c(=O)n(Cc1ccc(Cl)c(Cl)c1)c(=O)n2C	i
Cc1ccccc1S(=O)(=O)N1CCC(CCC(=O)Nc2cccnc2)CC1	i
COc1ccc2cc(C(=O)N3CCC4(CC3)CC(C(=O)N3CCOCC3)N(C)C4)[nH]c2c1 (centres undefined)	25.1µM*
O=C(NCCC1CCN(C(=O)Nc2cccc(F)c2)CC1)c1ccccc1	i
CCOCCOC1CCN(S(=O)(=O)Cc2ccccc2F)CC1	i
CC(OC(=O)C1CCC1)C(=O)c1c[nH]c2ccccc12 (centres undefined)	i
CSc1cccc(NC(=O)Cn2c(N3CCN(c4ccccc4)CC3)nc(C)cc2=O)c1	i
COc1ccc(-c2nn(-c3ccccc3)cc2CN(C)CCn2ccnc2C)c(F)c1	i
Cc1ccc(NC(=O)N2CCc3c(c4ccccc4n3C)C2)cc1	22.4µM*
Cc1c(C(=O)O)sc2ccccc12	i
N#Cc1ccc(/C=C/C(=O)N(CCc2ccccc2)Cc2cccs2)cc1	i
NC(=O)C(Sc1ccc2ccccc2c1)c1ccccc1 (centres undefined)	i
CCC(C)NC(=O)Cn1ncc2c([nH]c3ccc(C)cc32)c1=O (centres undefined)	i
COc1ccccc1N1CCN([C@H]2[C@@H]3OC[C@@H](O3)[C@@H](NCc3ccc(-c4ccccc4)cc3)[C@@H]2O)CC1	i
O=C(c1ccc(-c2ncc3cnc(-c4ccccc4)cn23)cc1)N1CCS(=O)(=O)CC1	35.5µM*
CCOc1ccc(-c2cc3c(=O)n(CCNC(=O)c4ccccc4OC)ccn3n2)cc1	31.6µM*
O=C(COc1ccc(F)cc1)Nc1cccc(-c2nc3ccccc3o2)c1	i
COc1ccc2[nH]c3c(c2c1)CCNC31CCN(C(=O)Cn2c(=O)oc3ccccc32)CC1	20µM*
